Laboratory results from PubChem BioAssay (Tox21).
Records with an inconclusive call do not appear. Calls of active or inactive are those of the source. Calls come from the whole dose curve; as a rule, active = well fitted inhibition curve with a large enough effect in the signal ratio in the repeat runs (not every such curve was filed as active); inconclusive = weak or mixed curves, or effect the other way; inactive = no such curve, though single readings can be large or run the other way; the % refers to the signal ratio.

Molecular target: Peroxisome proliferator-activated receptor delta (Homo sapiens) (UniProt Q03181)
Sequence (Q03181 whole entry, looked up): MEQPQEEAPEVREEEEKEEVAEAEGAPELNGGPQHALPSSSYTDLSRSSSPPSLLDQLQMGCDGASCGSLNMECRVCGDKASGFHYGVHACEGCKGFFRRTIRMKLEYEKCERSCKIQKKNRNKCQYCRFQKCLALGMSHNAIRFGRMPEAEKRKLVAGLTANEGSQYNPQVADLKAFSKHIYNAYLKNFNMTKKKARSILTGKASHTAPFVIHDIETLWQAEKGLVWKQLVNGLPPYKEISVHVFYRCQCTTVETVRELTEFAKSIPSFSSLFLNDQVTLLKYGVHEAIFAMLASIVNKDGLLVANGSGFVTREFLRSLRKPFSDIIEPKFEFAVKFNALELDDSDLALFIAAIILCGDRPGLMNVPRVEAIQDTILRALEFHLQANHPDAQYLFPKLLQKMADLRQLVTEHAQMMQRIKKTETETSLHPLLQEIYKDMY
Assay: qHTS assay to identify small molecule antagonists of the peroxisome proliferator-activated receptor delta (PPARd) signaling pathway (AID 743215);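 note: cells stimulated with agonist L165041 at 300 nM final during compound exposure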
Settings: HEK293H PPARd-UAS-bla, beta-lactamase FRET ratio, antagonist, 17 h; series mostly up to 62 µM
Source text: U.S. Tox21 Program National Center for Advancing Translational Sciences [NCATS] NIH Chemical Genomics Center [NCGC] U.S. Environmental Protection Agency [EPA] National Institutes of Environmental Health Sciences [NIEHS] National Toxicology Program [NTP] U.S. Food and Drug Administration [FDA] Tox21 Assay Overview: The peroxisome proliferator-activated receptors (PPARs) are lipid-activated transcription factors of the nuclear receptor superfamily with three distinct subtypes namely PPAR alpha, PPAR delta (PPARd) and PPAR gamma. All these subtypes heterodimerizes with Retinoid X receptor (RXR) and have different physiological functions. […] To identify the compounds that inhibit PPAR-delta signaling, GeneBLAzer PPAR delta UAS-bla HEK293H cell line (Invitrogen, Carlsbad, CA, USA) containing a beta-lactamase reporter gene under the control of an Upstream Activator Sequence (UAS) was used to screen the Tox21 compound library.
Tox21 Assay Protocol Summary: PPARd-bla cells were dispensed at 3000 cells/5uL/well in 1536-well black wall/clear bottom plates using a Multidrop Combi (Thermo Fisher Scientific, Waltham, MA) dispenser. After the assay plates were incubated at 37 C and 5% CO2 for 5 h, 23 nL of compounds dissolved in DMSO, positive controls or DMSO only was transferred to the assay plate by a Pintool station (Kalypsys, San Diego, CA), followed by addition of 1ul L165041 (300 nM, final concentration in the wells). The assay plates were incubated at 37 C for 17 h, and then 1 uL of LiveBLAzerTM B/G FRET substrate was added using a Bioraptr Flying Reagent Dispenser (FRD) workstation (Beckman Coulter, Indianapolis, IN, USA). The assay plates were incubated at room temperature for 2 h and fluorescence intensity was measured by an Envision plate reader (PerkinElmer, Shelton, CT).

Structure (SMILES)	outcome
CCCCCCCCCCCCCC(=O)OC	inactive
O=C1NC2NC(=O)NC2N1 (stereo not given)	inactive
CCCCCCCCCOCC1CO1 (stereo not given)	inactive
SCCSCCS	inactive
NC(=O)NNC(N)=O	inactive
C1=C\CC/C=C\CC/1	inactive
C1=CCC(c2ccccc2)CC1 (stereo not given)	inactive
O=C(O)C(=O)Nc1cccc(-c2nn[nH]n2)c1	inactive
CCC(O)C(C)(C)C (stereo not given)	inactive
CC(C)(c1ccc(Oc2ccc3c(c2)C(=O)OC3=O)cc1)c1ccc(Oc2ccc3c(c2)C(=O)OC3=O)cc1	inactive
CC(C)(C)c1ccc(C=O)cc1	inactive
CN(C)CCCNCCC#N	inactive
O=C(Nc1cccc(C2=NCCN2)c1)Nc1cccc(C2=NCCN2)c1	inactive
CCC(C)(CCC(C)C)C(=O)[O-].CCC(C)(CCC(C)C)C(=O)[O-].[Zn+2] (stereo not given)	inactive
COc1cc([N+](=O)[O-])ccc1N	inactive
C=CCOCC(CO)(COCC=C)COCC=C	inactive
O=P(O)(O)OCC(O)CO (stereo not given)	inactive
C=C[C@@H](C)CCC=C(C)C	inactive
O=c1cc(O)c(Cl)c[nH]1	inactive
Nc1ccc(S(=O)(=O)NC(=O)c2ccccc2)cc1	inactive

Structure (SMILES)	outcome
COc1cc(C=O)ccc1OC(=O)C(C)C	inactive
CC1(N)CCC(C(C)(C)N)CC1 (stereo not given)	inactive
BrC/C=C/CBr	inactive
CCC(C)N (stereo not given)	inactive
CC(=O)OC[C@H]1O[C@@H](OC(C)=O)[C@H](OC(C)=O)[C@@H]1OC(C)=O	inactive
CCCOCCOCCOCCO	inactive
Nc1nc(=O)n([C@@H]2O[C@H](CO)[C@@H](O)[C@@H]2F)cc1I	inactive
Cc1cccc(NC(=S)N(C)C)c1	inactive
Cc1cc(C)cc([N+](=O)[O-])c1	inactive
CNC(=O)NC	inactive
COC(OC)C(C)c1ccccc1 (stereo not given)	inactive
CC(=O)OCC(=O)[C@@]1(O)[C@H](OC(C)=O)C[C@H]2[C@@H]3CCC4=CC(=O)C=C[C@]4(C)[C@@]3(F)[C@@H](O)C[C@@]21C	inactive
CCCCCCCC/C=C\CCCCCCCC(=O)OC[C@@H](O)[C@H]1OC[C@H](O)[C@H]1O	inactive
CNCc1ccccc1	inactive
Cc1ccccc1C(=O)N1CC/C(=N\OS(=O)(=O)O)c2ccc(Cl)cc21	inactive
O=[Si]=O	inactive
CCCCOC(=O)C(=O)OCCCC	inactive
Cc1nc2ccccc2c(=O)o1	inactive
CC(C)CCO	inactive
CCCO	inactive
